Three molecules from PubChem BioAssay (EPA / NIEHS) can be followed below.

Inconclusive results are not listed. The source made the active and inactive calls. Rule for the calls, unless noted: active = hit-call score of the fitted dose curve at least 0.9, where 1 is the maximum; inactive = score below 0.9.

The nature of test [1]: BSK_LPS_PGE2: BioMAP Diversity Plus: LPS Assay for Prostaglandin E2 (PGE2) Biomarker Activity (AID 2283082). The note with it: primary human HUVEC with PBMC; actives raise or lower the signal. The essentials: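 PGE2 release measured by ELISA in an LPS-activated co-culture of human umbilical vein endothelial cells and peripheral blood mononuclear cells, read at 24 h post-dosing. DMSO served as baseline for bidirectional curve fitting.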

Read-out in test [2]: Macrophage colony-stimulating factor (MCSF), CSF1 (gene 1435)
Kind of test: BSK_LPS_MCSF: BioMAP Diversity Plus: LPS Assay for Macrophage colony-stimulating factor (MCSF) Biomarker Activity (AID 2283083). As to conditions: primary human HUVEC with PBMC; actives raise or lower the signal. The essentials: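 Human umbilical vein endothelial cells co-cultured with peripheral blood mononuclear cells were exposed to compound for 24 h. M-CSF levels were measured by ELISA, and bidirectional curve fitting used DMSO as the negative control and baseline.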

Read-out in test [3]: Tissue Factor, F3 (gene 2152)
Kind of test: BSK_LPS_TissueFactor: BioMAP Diversity Plus: LPS Assay for Tissue Factor Biomarker Activity (AID 2283084). The note with it: primary human HUVEC with PBMC; actives raise or lower the signal. The procedure, abridged: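 Human umbilical vein endothelial cells co-cultured with peripheral blood mononuclear cells were dosed and stimulated with LPS. Cell-surface CD142 was quantified by ELISA at 24 h. Activity was fitted bidirectionally against DMSO baseline.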

Read-out in test [4]: Tumor necrosis factor (Homo sapiens) (UniProt P01375)
Kind of test: BSK_LPS_TNFa: BioMAP Diversity Plus: LPS Assay for Tumour Necrosis Factor alpha (TNFa) Biomarker Activity (AID 2283085). The note with it: primary human HUVEC with PBMC; actives raise or lower the signal. The essentials:
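TNFa was quantified by ELISA in LPS-activated co-cultures of human endothelial cells and PBMC, 24 h post-dosing. Both increases and decreases versus DMSO were fitted.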

Read-out in test [5]: Vascular cell adhesion molecule 1 (VCAM1), VCAM1 (gene 7412)
Kind of test: BSK_LPS_VCAM1: BioMAP Diversity Plus: LPS Assay for Vascular cell adhesion molecule 1 (VCAM1) Biomarker Activity (AID 2283086). As to conditions: primary human HUVEC with PBMC; actives raise or lower the signal. The essentials: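 VCAM-1 quantified by ELISA in an LPS-activated co-culture of human endothelial cells and peripheral blood mononuclear cells, read 24 h post-treatment. Fitted in both directions versus DMSO; parallel SRB staining flags overt cytotoxicity.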

Read-out in test [6]: CD38, CD38 (gene 952)
Kind of test: BSK_SAg_CD38: BioMAP Diversity Plus: SAg Assay for CD38 Biomarker Activity (AID 2283087). The note with it: primary human HUVEC with PBMC; actives raise or lower the signal. The procedure, abridged:
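CD38 quantified by ELISA (fluorescence) in a superantigen-activated endothelial cell–PBMC co-culture at 24 h post-dose. Activity fitted in both directions relative to DMSO; parallel SRB and Alamar Blue cytotoxicity read-outs.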

Read-out in test [7]: CD40, CD40 (gene 958)
Kind of test: BSK_SAg_CD40: BioMAP Diversity Plus: SAg Assay for CD40 Biomarker Activity (AID 2283088). The note with it: primary human HUVEC with PBMC; actives raise or lower the signal. The procedure, abridged:
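Human umbilical vein endothelial cells co-cultured with PBMC; CD40 levels measured by ELISA with fluorescence read-out 24 h after chemical dosing. Gain or loss of signal fitted bidirectionally against DMSO baseline.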

Read-out in test [8]: CD69, CD69 (gene 969)
Kind of test: BSK_SAg_CD69: BioMAP Diversity Plus: SAg Assay for CD69 Biomarker Activity (AID 2283089).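 For AC50: cell surface CD69 protein quantified by ELISA with fluorescence detection.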 The note with it: primary human HUVEC with PBMC; actives raise or lower the signal. The procedure, abridged:
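ELISA, fluorescence read-out: CD69 on human umbilical vein endothelial cell + PBMC co-culture, 24 h post-dosing. Gain or loss of signal fitted bidirectionally against DMSO baseline.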

Read-out in test [9]: Monocyte Chemoattractant Protein-1 (MCP1), CCL2 (gene 6347)
Kind of test: BSK_SAg_MCP1: BioMAP Diversity Plus: SAg Assay for Monocyte Chemoattractant Protein-1 (MCP1) Biomarker Activity (AID 2283090). As to conditions: primary human HUVEC with PBMC; actives raise or lower the signal. The essentials:
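Values derive from bidirectional fitting of ELISA-measured MCP1 against DMSO controls. Readings were taken 24 h after dosing human vascular endothelial cells co-cultured with peripheral blood mononuclear cells under superantigen stimulation.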

Read-out in test [10]: E-selectin (Homo sapiens) (UniProt P16581)
Kind of test: BSK_SAg_Eselectin: BioMAP Diversity Plus: SAg Assay for Eselectin Biomarker Activity (AID 2283091). As to conditions: primary human HUVEC with PBMC; actives raise or lower the signal. The procedure, abridged: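 HUVEC co-cultured with PBMC, compound dosed then read at 24 h; E-selectin measured by ELISA. Activity fitted bidirectionally against DMSO as negative control and baseline.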

Read-out in test [11]: Monokine induced gamma interferon (MIG), CXCL9 (gene 4283)
Kind of test: BSK_SAg_MIG: BioMAP Diversity Plus: SAg Assay for Monokine induced gamma interferon (MIG) Biomarker Activity (AID 2283092). As to conditions: primary human HUVEC with PBMC; actives raise or lower the signal. The essentials: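 ELISA readout of MIG/CXCL9; primary human umbilical vein endothelial cells co-cultured with peripheral blood mononuclear cells; 24 h post-dose; gain/loss fit vs DMSO baseline.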

Test [12] in a line: BSK_SAg_PBMCCytotoxicity: PBMC Cytotoxicity Assessment in the BioMAP Diversity Plus: SAg Assay (AID 2283093).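 For AC50: PBMC superantigen activated with SEB plus TSST-1 one hour after compound addition.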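 Note: PBMC viability measured as Alamar Blue reduction fluorescence at 546/580 nm; fitted both ways against DMSO so a hit may be loss or gain of signal.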 As to conditions: primary human HUVEC with PBMC. The procedure, abridged:
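Alamar Blue reduction (6 h, 546/580 nm) reports PBMC cytotoxicity after 90 h superantigen activation (SEB, TSST-1; 20 ng/mL final each) with 1 h compound pre-treatment. Gain or loss of signal fitted versus DMSO.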

Read-out in test [13]: Interleukin-8 (IL8), CXCL8 (gene 3576)
Kind of test: BSK_SAg_IL8: BioMAP Diversity Plus: SAg Assay for Interleukin-8 (IL8) Biomarker Activity (AID 2283094). As to conditions: primary human HUVEC with PBMC; actives raise or lower the signal. The procedure, abridged: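 ELISA readout of IL-8 from a superantigen-activated endothelial/PBMC primary human co-culture, taken 24 h post-dosing and fitted in both directions against DMSO; parallel SRB total-protein staining flags overt cytotoxicity.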

The nature of test [14]: BSK_SAg_Proliferation: Cell Proliferation Assessment in the BioMAP Diversity Plus: SAg Assay (AID 2283095).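 Note: relative cell number as total protein by SRB absorbance in sub-confluent culture.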 As to conditions: primary human HUVEC with PBMC. The essentials:
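Relative cell number in the endothelial cell/PBMC co-culture was quantified at 96 h by SRB staining (0.1% SRB, 10% TCA fixation, read at 560 nm). Curves were fitted in both directions relative to DMSO baseline.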

A short description of test [15]: BSK_SAg_SRB: Viability Assessment in the BioMAP Diversity Plus: SAg Assay (AID 2283096).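 Note: cells read one day after compound addition; hits may be either gain or loss of signal compared with DMSO.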 As to conditions: primary human HUVEC with PBMC. The procedure, abridged:
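This overt-cytotoxicity endpoint quantifies protein in human endothelial/PBMC co-cultures at 24 h using SRB absorbance (560 nm) after trichloroacetic acid fixation. Values reflect signal change from the DMSO negative control, fitted bidirectionally.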

Test [16] deals with human CYP1A1, CYP1A1 (gene 1543) (UniProt P04798). Kind of test: NVS_ADME_hCYP1A1: NovaScreen (NVS) CYP450-related Enzyme Activity (ADME) Assay for human CYP1A1 (AID 2283100; active = hit-call score of the fitted dose curve at least 0.9, where 1 is the maximum). The essentials:
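Cell-free fluorescence assay of recombinant human CYP1A1 activity with a specific substrate, read 1 h after dosing. Compounds were screened in duplicate at 10 uM, then hits tested in concentration-response up to 20 uM; acetonitrile served as baseline.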

Test [17] deals with human CYP19A1, CYP19A1 (gene 1588) (UniProt P11511). Kind of test: NVS_ADME_hCYP19A1: NovaScreen (NVS) CYP450-related Enzyme Activity (ADME) Assay for human CYP19A1 (AID 2283098; active = hit-call score of the fitted dose curve at least 0.9, where 1 is the maximum;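 note: potency for inhibitors seen as loss of fluorescent enzyme signal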). The essentials: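 Compounds were first screened at 10 uM in duplicate against purified enzyme, with a fluorogenic substrate and fluorescence intensity detection after 0.5 h. Inhibition appears as reduced signal against acetonitrile control.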

The target in test [18] is human CYP2B6, CYP2B6 (gene 1555) (UniProt P20813). Kind of test: NVS_ADME_hCYP2B6: NovaScreen (NVS) CYP450-related Enzyme Activity (ADME) Assay for human CYP2B6 (AID 2283101; active = hit-call score of the fitted dose curve at least 0.9, where 1 is the maximum). The essentials:
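Fluorescence-based enzyme activity of recombinant human CYP2B6, measured 1 h post-dose against acetonitrile vehicle baseline. Screened at a single concentration of 10 uM in duplicate before concentration-response follow-up.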

Chain of E-selectin (Homo sapiens) (P16581 whole entry, looked up): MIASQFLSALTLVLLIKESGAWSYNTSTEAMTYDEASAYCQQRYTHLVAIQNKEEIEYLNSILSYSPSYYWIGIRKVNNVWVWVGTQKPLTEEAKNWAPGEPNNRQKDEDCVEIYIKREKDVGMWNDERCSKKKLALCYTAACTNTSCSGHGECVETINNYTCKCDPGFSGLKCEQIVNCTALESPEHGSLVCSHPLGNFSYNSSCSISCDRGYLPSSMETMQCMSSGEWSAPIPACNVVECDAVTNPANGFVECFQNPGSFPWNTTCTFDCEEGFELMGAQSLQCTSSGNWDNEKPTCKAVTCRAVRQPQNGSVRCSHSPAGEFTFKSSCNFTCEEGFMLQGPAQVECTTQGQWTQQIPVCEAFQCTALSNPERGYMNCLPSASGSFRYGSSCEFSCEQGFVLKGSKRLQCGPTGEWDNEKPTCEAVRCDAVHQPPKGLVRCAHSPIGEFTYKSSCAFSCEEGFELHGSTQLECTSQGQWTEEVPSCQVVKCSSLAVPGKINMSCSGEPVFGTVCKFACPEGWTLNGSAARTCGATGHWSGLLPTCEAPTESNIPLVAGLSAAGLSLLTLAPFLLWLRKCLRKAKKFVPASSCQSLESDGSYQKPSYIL
Chain of Tumor necrosis factor (Homo sapiens) (P01375 whole entry, looked up): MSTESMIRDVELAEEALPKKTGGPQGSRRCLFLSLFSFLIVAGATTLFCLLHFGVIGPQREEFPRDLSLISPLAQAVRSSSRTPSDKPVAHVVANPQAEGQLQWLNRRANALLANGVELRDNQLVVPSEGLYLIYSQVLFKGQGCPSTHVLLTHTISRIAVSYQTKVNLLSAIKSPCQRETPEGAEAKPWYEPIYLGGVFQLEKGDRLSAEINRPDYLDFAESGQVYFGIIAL
Chain of human CYP2B6, CYP2B6 (gene 1555) (P20813 whole entry, looked up): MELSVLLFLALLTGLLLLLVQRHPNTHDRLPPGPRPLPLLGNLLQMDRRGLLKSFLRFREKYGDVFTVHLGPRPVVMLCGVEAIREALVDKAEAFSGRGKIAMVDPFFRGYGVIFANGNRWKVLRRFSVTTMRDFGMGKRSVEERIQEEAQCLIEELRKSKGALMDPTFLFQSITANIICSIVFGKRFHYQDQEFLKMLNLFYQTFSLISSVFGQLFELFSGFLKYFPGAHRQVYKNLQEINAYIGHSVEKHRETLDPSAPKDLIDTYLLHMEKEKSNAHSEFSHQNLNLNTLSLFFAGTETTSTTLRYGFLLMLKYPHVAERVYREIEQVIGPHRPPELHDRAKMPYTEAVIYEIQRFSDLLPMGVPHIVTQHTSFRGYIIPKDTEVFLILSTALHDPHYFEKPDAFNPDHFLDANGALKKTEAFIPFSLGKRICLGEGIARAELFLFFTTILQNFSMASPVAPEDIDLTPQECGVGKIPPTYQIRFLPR
Chain of human CYP1A1, CYP1A1 (gene 1543) (P04798 whole entry, looked up): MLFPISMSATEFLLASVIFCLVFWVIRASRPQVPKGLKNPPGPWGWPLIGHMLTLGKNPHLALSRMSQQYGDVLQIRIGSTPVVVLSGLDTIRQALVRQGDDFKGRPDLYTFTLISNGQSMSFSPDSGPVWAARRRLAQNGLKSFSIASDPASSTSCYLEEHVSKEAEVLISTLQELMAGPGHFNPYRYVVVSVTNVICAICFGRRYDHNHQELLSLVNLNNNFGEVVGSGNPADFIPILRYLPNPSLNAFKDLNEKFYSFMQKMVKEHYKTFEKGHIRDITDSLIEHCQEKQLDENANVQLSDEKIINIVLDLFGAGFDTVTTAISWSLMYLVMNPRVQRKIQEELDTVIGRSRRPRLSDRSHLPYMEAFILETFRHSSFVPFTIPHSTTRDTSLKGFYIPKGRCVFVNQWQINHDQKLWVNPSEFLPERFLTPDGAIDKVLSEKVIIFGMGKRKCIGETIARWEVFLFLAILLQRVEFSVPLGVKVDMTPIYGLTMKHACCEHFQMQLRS
Chain of human CYP19A1, CYP19A1 (gene 1588) (P11511 whole entry, looked up): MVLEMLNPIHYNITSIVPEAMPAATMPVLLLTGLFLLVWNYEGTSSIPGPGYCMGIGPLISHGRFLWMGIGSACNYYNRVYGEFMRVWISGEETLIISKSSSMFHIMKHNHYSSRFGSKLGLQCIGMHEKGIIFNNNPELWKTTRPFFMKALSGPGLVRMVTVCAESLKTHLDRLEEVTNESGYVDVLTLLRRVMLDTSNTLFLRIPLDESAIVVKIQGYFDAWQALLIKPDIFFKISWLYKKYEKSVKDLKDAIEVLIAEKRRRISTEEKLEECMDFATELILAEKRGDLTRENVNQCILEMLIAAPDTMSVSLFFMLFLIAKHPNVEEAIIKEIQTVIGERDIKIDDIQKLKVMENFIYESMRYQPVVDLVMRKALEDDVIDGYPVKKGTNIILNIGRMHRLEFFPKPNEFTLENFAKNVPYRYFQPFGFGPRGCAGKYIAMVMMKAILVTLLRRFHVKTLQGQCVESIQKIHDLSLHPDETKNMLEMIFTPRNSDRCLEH

What is called AC50 is the midpoint of the concentration-response curve, whichever way the signal moves. Regarding `CCOC(=O)COc1ccc2c(c1)CC(NCC(O)c1cccc(Cl)c1)CC2` (stereo not given), the AC50 in [1] was 27.6 µM (active); in test [2] it was 34.5 µM (active); in [5] it was 31.3 µM (active); in [6], 29.2 µM (active); in test [7], 28.8 µM (active); in test [8], 18.3 µM (active). Besides, the AC50 in test [9] was 27.7 µM (active); in [12], 27.2 µM (active); in test [13], 18.3 µM (active); in [14] it was 31.7 µM (active); in [15], 27.2 µM (active). Besides, the outcome in test [3], in test [4], in [10], in test [11] and in [16] was inactive.

With `CCOC(=O)c1ccc(C2CCC(NC[C@H](O)COc3ccc(O)c(NS(C)(=O)=O)c3)CC2)cc1` (stereo not given in full), the outcome in [1], in [3], in test [4], in test [7], in test [10] and in [11] was inactive. Besides, the molecule was classed as inactive in [18]. Further, the half-maximal activity concentration (AC50) in test [2] was 18.7 µM (active); in test [5], 28.1 µM (active); in test [6] it was 32.4 µM (active); in [8] it was 29.8 µM (active); in [9], 11.6 µM (active); in [12], 20.6 µM (active). In addition, the AC50 in test [13] is 28.8 µM (active); in test [14], 14.4 µM (active); in [15], 26.3 µM (active); in test [17], 0.513 µM (active).

For the molecule `CC(=O)OCCC(C)C`, the outcome in test [1], in test [2], in test [3], in test [4], in test [5] and in test [6] was inactive. For the same molecule, the outcome in [7], in test [8], in test [9], in test [10], in test [11] and in test [12] was inactive. The outcome in test [13], in [14], in test [15], in [16] and in test [18] was inactive.
